# From the supplement of paper PMC12636033
# ± gives the standard deviation of the averaged measurements. In all, about 33,000 sequences were measured (“E-score (rank enrichment, -0.5 to 0.5)”: median about -0.0068, highest 2% from about 0.24 on). This excerpt belongs to a sample that is enriched for the highest values.
# Test system: muMax20 (Max(13-93) K31hArg/K57hArg, M65Nle)
# Assay: PBM 8-mer E-score (E-score (rank enrichment, -0.5 to 0.5)); higher = stronger preferential binding
# Method: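 Protein binding microarray (universal PBM chip covering all 10-mers in fixed probe flanks) with chemically synthesized human Max(13-93) bHLH-LZ analogs (not full-length Max) bearing noncanonical residues (hArg, Tha, Aib, Nle at 65) and aromatic Cys staples. Read-out per 8-mer (and its reverse complement): E-score (rank-based enrichment, -0.5 to 0.5) and Z-score of median probe intensity.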
row,Sequence,PBM 8-mer E-score
1,GCCTGTTA,0.0517 ± 0.1
2,CAGCGCAC,-0.171 ± 0.087
3,AACAAACA,0.234 ± 0.022
4,ATTAAAAA,0.0946 ± 0.0066
5,ATATTGAT,0.25 ± 0.047
6,ATAAGAAA,0.141 ± 0.043
7,ATATATGA,0.218 ± 0.069
8,CTACCAAC,0.118 ± 0.079
9,AATACGAA,0.136 ± 0.041
10,AACGCGGC,-0.118 ± 0.16
11,GCGATTAA,0.14 ± 0.13
12,AAAAATCT,0.0641 ± 0.091
13,ACCGCGTA,0.0588 ± 0.11
14,GGGCGGGA,0.256 ± 0.051
15,AAATTGTT,0.136 ± 0.14
16,AGTCCTAG,-0.0808 ± 0.069
17,AGGGAACC,-0.237 ± 0.012
18,ATATGGTA,0.217 ± 0.0028
19,TGCACCCA,0.0653 ± 0.034
20,ATATACGA,0.247 ± 0.017
21,AATAATGT,0.258 ± 0.068
22,GTGGGCAA,0.0632 ± 0.065
23,GAGATGGC,0.0296 ± 0.023
24,CGACGTGA,0.124 ± 0.012
25,AACCCCAA,0.259 ± 0.015

row,Sequence,PBM 8-mer E-score
1,GGGGGTGA,-0.107 ± 0.1
2,AGCAACAA,-0.0639 ± 0.14
3,AATAAATA,0.245 ± 0.06
4,CTTCTACC,0.00215 ± 0.038
5,ACAAAGAC,0.226 ± 0.034
6,ATGGACTA,0.128 ± 0.015
7,AGACCTGG,-0.177 ± 0.069
8,CTAACGCC,-0.0238 ± 0.038
9,CCGACGTC,-0.172 ± 0.09
10,GACGCCAC,-0.137 ± 0.094
11,CAAGAACA,-0.0329 ± 0.2
12,AGCATTAT,0.262 ± 0.048
13,CCATATAA,0.225 ± 0.044
14,AGGGTGCG,-0.107 ± 0.027
15,CACATGTA,0.347 ± 0.045
16,ATGTAATA,0.2587 ± 0.0011
17,AATATAGT,0.219 ± 0.013
18,AACCCATC,-0.108 ± 0.085
19,AATCACGC,0.196 ± 0.096
20,ATTAACTC,0.173 ± 0.0096
21,GGGAACAA,0.144 ± 0.0098
22,GGAGAAGA,0.084 ± 0.0044
23,CAATCACG,0.288 ± 0.039
24,CAATAACA,0.26 ± 0.066
25,AATAAAAT,0.0637 ± 0.011

row,Sequence,PBM 8-mer E-score
1,GTTTGAAA,0.237 ± 0.022
2,AGACTGGG,-0.147 ± 0.064
3,AACAAATT,0.269 ± 0.049
4,AAGCTACG,0.0404 ± 0.15
5,AAATGTAG,0.0928 ± 0.084
6,CTATATAA,0.165 ± 0.12
7,ACCACCCC,-0.0712 ± 0.063
8,GCATGTAC,0.15 ± 0.081
9,TTAAAGAA,0.17 ± 0.072
10,ATGATGTA,0.171 ± 0.12
11,GACGGCCA,-0.0819 ± 0.046
12,CATGCACG,0.183 ± 0.026
13,GTATAAAA,0.288 ± 0.072
14,AGTCGACT,0.176 ± 0.13
15,ACAACAAC,0.125 ± 0.024
16,GTACAAGA,0.119 ± 0.012
17,ACATACAA,0.137 ± 0.076
18,CGTATACA,0.216 ± 0.049
19,CCCTTGTA,0.0442 ± 0.13
20,AGCACTAG,0.0808 ± 0.12
21,GAAGAGGC,-0.108 ± 0.083
22,CAGTGCAG,-0.189 ± 0.011
23,AACTTGAT,0.198 ± 0.024
24,CATGGTTA,0.103 ± 0.0075
25,AAAACATT,0.127 ± 0.061

row,Sequence,PBM 8-mer E-score
1,ATTAACTA,0.283 ± 0.017
2,AGCTTTGC,-0.066 ± 0.034
3,GACGTGAC,0.0637 ± 0.034
4,CTTTAATA,0.16 ± 0.04
5,ATACTGAA,0.0687 ± 0.079
6,AGAATACC,0.142 ± 0.0044
7,ACGAAAAA,0.181 ± 0.01
8,ACATGTCG,0.189 ± 0.086
9,AACATAAA,0.168 ± 0.035
10,ATCCTTTG,0.0245 ± 0.09
11,GTCTGCCA,-0.165 ± 0.0054
12,ATGCCTGG,-0.0874 ± 0.034
13,CATACATA,0.163 ± 0.068
14,AATATGTA,0.124 ± 0.0062
15,TCACCGCA,-0.0327 ± 0.14
16,AACTATAA,0.229 ± 0.044
17,AGCCCCTC,0.0302 ± 0.046
18,GATATTTA,0.104 ± 0.032
19,AGTCGTGC,-0.11 ± 0.024
20,ACGTGTTC,0.292 ± 0.0076
21,CTGGCCTC,-0.191 ± 0.03
22,CTATGTGA,0.0996 ± 0.088
23,ATACCAAC,0.271 ± 0.01
24,GAACATAA,0.123 ± 0.095
25,AGCATGTG,0.276 ± 0.029

row,Sequence,PBM 8-mer E-score
1,ATATTTAA,0.344 ± 0.013
2,TACATAAA,0.239 ± 0.025
3,CAAAAAAC,0.21 ± 0.017
4,CACGTGGA,0.459 ± 0.037
5,CCACGCGC,0.03925 ± 0.00016
6,ATAGCGTG,0.161 ± 0.019
7,GAGCACCC,-0.166 ± 0.061
8,ACCACATA,0.0727 ± 0.0036
9,CCGTGGAG,-0.131 ± 0.092
10,AAAGATAA,0.2372 ± 0.001
11,ACCGCTAC,-0.215 ± 0.034
12,AACATGCA,0.206 ± 0.1
13,ATCGGTGC,-0.0954 ± 0.028
14,CACCCCTC,0.11 ± 0.013
15,CATCGCAA,0.0394 ± 0.039
16,TGTAGTAA,0.258 ± 0.033
17,GGTATACA,0.109 ± 0.022
18,AAAAGACC,0.0838 ± 0.031
19,CGTGCTCC,0.0253 ± 0.0099
20,ACGTGATA,0.33 ± 0.082
21,CGGTATGA,-0.017 ± 0.021
22,CCTTGCGC,-0.034 ± 0.012
23,GTGCTAGA,0.0749 ± 0.058
24,ACAAAAAG,0.125 ± 0.074
25,ACATGAAG,0.0775 ± 0.23

row,Sequence,PBM 8-mer E-score
1,CCGGCAAA,-0.223 ± 0.11
2,GCTTTTTA,0.292 ± 0.084
3,GAATGTAC,-0.0364 ± 0.078
4,CGCGCTCC,-0.0678 ± 0.11
5,ATTAATCA,0.2533 ± 0.00043
6,ATTGTAAA,0.244 ± 0.021
7,ATATCTTC,0.273 ± 0.027
8,ACTCGCTA,-0.111 ± 0.17
9,CCATGTAG,0.0489 ± 0.046
10,ACAAAAAC,0.178 ± 0.055
11,CTCTTGAC,-0.0583 ± 0.0029
12,AAGAGACC,0.0547 ± 0.019
13,CCTTTTTA,0.0863 ± 0.063
14,GCCCCTAA,-0.0669 ± 0.16
15,CATGAATA,0.192 ± 0.13
16,ACATTTAA,0.258 ± 0.14
17,AGCGTTGC,-0.0889 ± 0.092
18,AGTACTAG,0.029 ± 0.019
19,ATTCGACG,0.0309 ± 0.1
20,ATAGCAAT,0.1707 ± 0.0013
21,GAATATAA,0.264 ± 0.023
22,TCCAGCAA,0.0563 ± 0.029
23,CCTAATAA,0.103 ± 0.096
24,CATGGACG,0.0146 ± 0.1
25,TTAAATAA,0.18 ± 0.063

row,Sequence,PBM 8-mer E-score
1,CTCAGTGC,-0.224 ± 0.0089
2,CGGGCGAG,-0.112 ± 0.12
3,AGAAACAA,0.2614 ± 0.0014
4,CGCGGGTA,-0.0475 ± 0.074
5,AACTTCTA,-0.0177 ± 0.042
6,AATACAAA,0.343 ± 0.042
7,ACGTGTCG,0.237 ± 0.075
8,GTTAAGTA,0.063 ± 0.021
9,AGAATATC,0.129 ± 0.027
10,CCCACCCG,0.186 ± 0.028
11,GCTCCACA,-0.0777 ± 0.035
12,GCTTATTA,0.1783 ± 0.0012
13,ACCACGCG,0.3 ± 0.11
14,CATAAAAC,0.209 ± 0.058
15,GAAAACAC,0.0158 ± 0.069
16,GCTTTTCA,0.0793 ± 0.013
17,GCTAGAGC,-0.122 ± 0.12
18,GGGGTGAA,0.0293 ± 0.058
19,CGTGAATC,-0.00172 ± 0.048
20,TATAAACA,0.234 ± 0.022
21,ATCACATA,0.168 ± 0.048
